# Experimental data: PubChem BioAssay AID686978 (National Center for Advancing Translational Sciences (NCATS), 2013)
# Out of some 420,000 compounds screened, about 64,000 (15%) were called active. About 27% were inconclusive and are not listed. Calls come from the whole dose curve; as a rule, active = well fitted inhibition curve with a large enough effect; inconclusive = small, poorly fitted or top-dose-only effect; inactive = flat fitted curve, though single readings scatter. Not all results are given here.
# Assay: qHTS for Inhibitors of human tyrosyl-DNA phosphodiesterase 1 (TDP1): qHTS in cells in absence of CPT; note: nearly all actives have a fitted effect of over 55% in size
# Settings: DT40 Tdp1-/- hTDP1 cells, no CPT, ATP luminescence, 48 h; activity change, negative = growth inhibition: at 46.2 µM (top of the series)
# Procedure, shortened: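 Seeded 400 DT40-hTDP1 cells/well (vehicle DMSO, no 20 nM CPT); pinned compounds; ≥48 hr at 37 °C; CellTiter-Glo luminescence as viability measure.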
# % is set by controls: 0 for no effect and ±100 for the full control effect; potency is the fitted concentration of half-maximal effect.
Compound,"activity change, negative = growth inhibition",Potency
COC(=O)[C@]12CCCCC=C1N(Cc1ccco1)C(=O)[C@H](CC(=O)NCCCCc1ccccc1)C2,,16.4 µM (active)
Cc1ccc(C)c(S(=O)(=O)Nc2cc(C)on2)c1,24.7% (inactive),
CC1Cc2ccccc2N1C(=O)CSc1nnc(C2CC2)n1C (stereo unspecified),-25.7% (inactive),
COC(OC)c1ccnc(SCc2ccccc2Cl)n1,-29.6% (inactive),
CCOC(=O)c1nnn(-c2nonc2-n2cccc2)c1CN1CCC(C(=O)OCC)CC1,,18.4 µM (active)
CC(C)(C)C1CCC(OC(=O)CCC(=O)Nc2ccccc2)CC1 (stereo unspecified),-2.86% (inactive),
Cc1cccc(OCC(=O)NCCNC(=O)c2cccnc2)c1,8.85% (inactive),
O=C(CCNC(=O)c1ccc(Br)cc1)NCC(c1ccco1)N1CCCCC1 (stereo unspecified),-18.3% (inactive),
CC(NC(=O)Nc1ccc2c(c1)OCO2)c1ccncc1 (stereo unspecified),1.21% (inactive),
COCCCNc1nc2c(-c3cccc(C(F)(F)F)c3)nnn2c2ccccc12,-25.1% (inactive),
CCC(=O)N(Cc1cc2cc(OC)ccc2[nH]c1=O)c1ccccc1C,-18.3% (inactive),
COc1ccccc1CNC(=O)COC(=O)c1sc(C)nc1C,-17.9% (inactive),
Cc1cc(NCc2cccnc2)no1,-4.16% (inactive),
CCCCNC(=O)c1c[nH]c2ccc(S(=O)(=O)Nc3ccc(OCC)cc3)cc2c1=O,,inactive
O=C(Nc1ccc(F)cc1)C(=O)c1cn(CC(=O)N2CCOCC2)c2ccccc12,2.69% (inactive),
CSCCC(NC(=O)c1ccco1)C(=O)OCC(=O)Nc1ncc(Cl)c(C)c1Cl (stereo unspecified),-20% (inactive),
CC(C)Oc1ccc(C(CC(=O)N2CCOCC2)C(C)C)cc1 (stereo unspecified),13.9% (inactive),
Cc1ccc(CNC(=O)c2ccc(CS(=O)Cc3cccc(Cl)c3)o2)cc1 (stereo unspecified),-6.34% (inactive),
O=C(Nc1ccc(S(=O)(=O)Nc2nccs2)cc1)c1cccc(S(=O)(=O)N2CCOCC2)c1,15% (inactive),
O=C(CSc1nc(=O)[nH]c2c1CCCC2)Nc1cc(C(F)(F)F)ccc1Cl,,16.4 µM (active)
Brc1ccc(OCCn2ccnc2)cc1,-7.13% (inactive),
COc1ccccc1CNc1nc2ccc(Cl)cc2n2cnnc12,-14.6% (inactive),
CC12C(=O)N(n3cnnc3)C(=O)C1C1C=CC2C1 (stereo unspecified),1.03% (inactive),
COc1ccc(C(=O)CN(C(=O)c2ccc(Cl)cc2)N2C(=O)c3ccccc3C2=O)cc1,-5.29% (inactive),
CN1CCN(Cc2nc3c(c(=O)n(C)c(=O)n3C)n2Cc2cccc3ccccc23)CC1,-27.1% (inactive),
CC(C)NC(=O)N1CC[C@@]2(CCCN(C(=O)c3cccn3C)C2)C1,-10.1% (inactive),

Compound,"activity change, negative = growth inhibition",Potency
COc1ccccc1NC(=O)c1c(Br)cnn1C,-18.3% (inactive),
N#C/C(=C\c1ccccc1)c1n[nH]c(Cn2cncn2)n1,-7.47% (inactive),
O=C(COC(=O)c1c2c(nc3ccccc13)CCCC2)c1ccc(Br)s1,,7.31 µM (active)
Clc1cccc(Cl)c1Cn1nnc(-c2cccs2)n1,-4.91% (inactive),
CCCN(CCC)c1ccc(C(O)c2nnc(-c3ccccc3)o2)cc1 (stereo unspecified),-2.41% (inactive),
Cc1c(NC(=O)CCCOc2ccccc2)cccc1[N+](=O)[O-],,inactive
O=C1CCN(Cc2ccc([N+](=O)[O-])cc2)CCN1[C@H](CO)Cc1ccccc1,-29.7% (inactive),
CCCOc1ccc(NC(=O)CC2C(=O)N(c3ccccc3)C(=O)N2Cc2ccco2)cc1 (stereo unspecified),,20.6 µM (active)
O=C(Nc1cccc(NC(=O)c2cccc(F)c2)c1)c1ccccc1,-9.75% (inactive),
Cc1cc(NC(=O)CSc2nc3ccccc3n2CC(C)C)no1,-4.04% (inactive),
COc1ccc(S(=O)(=O)Nc2ccc(F)cc2)c(C)c1C,-21.2% (inactive),
O=C(Nc1cccc(Cc2ccccc2)c1)Nc1ccc2nc([C@@H]3O[C@H](CO)[C@@H](O)[C@H](O)[C@H]3O)[nH]c2c1,-1.67% (inactive),
O=C(N/N=C/c1ccco1)c1csc2c1CCCC2,,5.8 µM (active)
CCOC(=O)C(NC(C)=O)C(=O)Nc1ccc(OC)cc1 (stereo unspecified),-3.87% (inactive),
Cc1cc(F)ccc1NC1(c2ccccc2)C(=O)c2ccccc2C1=O,-0.108% (inactive),
CC1CCN(C(=O)C2CCN(S(=O)(=O)N3CCC4(CC3)OCCO4)CC2)CC1,-11.6% (inactive),
O=C(O)CSc1nccn1-c1cccc(Cl)c1,-24.7% (inactive),
CC1(C(=O)NCc2ccc3c(c2)OCO3)CCN1C(=O)Cc1cccs1 (stereo unspecified),-5.48% (inactive),
COc1ccc(C(=O)NCc2cn3ccccc3n2)cc1,3.12% (inactive),
COc1ccc(-c2nc3sc(CCNC(=O)C(C)(C)C)c(C)n3n2)cc1,,23.1 µM (active)
COc1ccccc1OCc1nnc(SCC(N)=O)n1-c1ccccc1,-2.24% (inactive),
CCOc1ccc(C(=O)Nc2ccc3nc4c(c(Nc5ccccc5OC)c3c2)CCCC4)cc1,,4.61 µM (active)
O=C(CSc1nc2c(cnn2-c2ccc(F)cc2)c(=O)[nH]1)N1CCCCCC1,-16.2% (inactive),
CCOc1ccc(Nc2oc(/C=C/c3ccc(F)cc3)nc2C#N)cc1,-23.4% (inactive),
COc1ccc(OC)c(NC(=O)c2cc(-c3cc(F)ccc3OCC3CCCO3)n[nH]2)c1 (stereo unspecified),,9.2 µM (active)
